High-throughput results (PubChem)
The list is not random: actives were taken first. Their share in the collection is about 11%.
HEK cytotox – HEK 293 cell cytotoxicity | hit rate 6.6% among 94,000 | Potency, µM (series often up to 115 µM), without a hit: at the top dose activity change, negative = cytotoxicity, hits mostly inhibitors | AID 1345083 | HEK 293 viability, ATP luminescence (CellTiter-Glo), 48-72 h; note: % is set by controls: 0 for no effect and ±100 for the full control effect; nearly all actives have a fitted effect of over 60% in size
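250 HEK 293 cells/well; compound by pintool; incubated 48 or 72 hr at 37 degree Celsius; CellTiter-Glo added, 10 min RT, luminescence imaged.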
NIH3T3 tox – NIH 3T3 cell cytotoxicity; hit rate 4.3% among 94,000; NIH 3T3 viability, CellTiter-Glo ATP luminescence, 48-72 h; AID 1345082; Potency, µM (highest dose often 96.7 µM), for the others: at the highest dose activity change, negative = cytotoxicity, hits mostly inhibitors; note: % is set by controls: 0 for no effect and ±100 for the full control effect; nearly all actives have a fitted effect of over 55% in size
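ATP-dependent luminescence (CellTiter-Glo) served as the viability signal for NIH 3T3 cells treated with compound for 48 or 72 hr at 37 °C.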
Luciferase inh – inhibitors of firefly (Photinus pyralis) luciferase; Potency, µM (top dose mostly 115 µM), most hits filed as inhibitors; hit rate 2.5% among 76,000; AID 1347043; P08659; purified P. pyralis luciferase, luminescence, biochemical; note: % is set by controls: 0 for no effect and ±100 for the full control effect; nearly all actives have a fitted effect of over 65% in size
Target sequence (P08659 whole entry, looked up): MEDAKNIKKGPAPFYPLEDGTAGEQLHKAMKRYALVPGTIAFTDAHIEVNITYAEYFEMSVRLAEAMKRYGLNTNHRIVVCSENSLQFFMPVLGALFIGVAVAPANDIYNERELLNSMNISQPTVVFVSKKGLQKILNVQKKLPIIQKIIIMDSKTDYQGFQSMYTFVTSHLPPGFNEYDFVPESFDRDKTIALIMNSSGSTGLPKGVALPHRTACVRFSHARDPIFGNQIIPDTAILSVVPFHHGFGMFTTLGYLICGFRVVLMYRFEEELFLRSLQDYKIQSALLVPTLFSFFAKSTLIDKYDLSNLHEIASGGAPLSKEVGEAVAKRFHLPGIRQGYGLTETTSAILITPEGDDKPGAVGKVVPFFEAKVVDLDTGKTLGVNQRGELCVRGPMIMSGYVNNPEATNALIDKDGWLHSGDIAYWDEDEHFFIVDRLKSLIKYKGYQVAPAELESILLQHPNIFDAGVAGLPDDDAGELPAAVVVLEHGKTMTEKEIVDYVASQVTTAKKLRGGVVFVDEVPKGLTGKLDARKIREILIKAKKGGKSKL
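FLuc 10nM, D-luciferin 10uM, ATP 10uM, Mg acetate 10mM, Tris acetate pH 7.5, Tween/BSA; cpd qHTS; enzyme added last; CCD luminescence.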
hNpr1 antagonist – blocks ANP-stimulated signaling of human Npr1 receptor; P16066; HEK293 hNpr1 GloSensor cGMP, ANP-stimulated luminescence; Potency, µM (highest dose often 46.3 µM), without a hit: at the top dose activity change, negative = inhibition, hits mostly inhibitors; hit rate 1.6% among 76,000; AID 1347048; calls by dose curve; note: % is set by controls: 0 for no effect and ±100 for the full control effect; nearly all actives have a fitted effect of over 60% in size
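Compound pre-incubated 30 min at room temperature on GloSensor-loaded HEK293 cells stably carrying hNpr1 and the pGS-40F cGMP biosensor. Stimulation uses hNppA at 0.1 nM final; luminescence is taken at baseline and 20 min post-agonist.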
NPR1 antag cnf – confirmation of human Npr1 natriuretic peptide receptor antagonists; shares compounds with hNpr1 antagonist; HEK293 hNpr1 cGMP GloSensor luminescence, ANP-stimulated; Potency, µM (top dose mostly 57.6 µM), inactives show at the highest dose activity change, negative = inhibition, hits mostly inhibitors; hit rate 76% among 1,400; calls by dose curve; note: nearly all actives have a fitted effect of over 70% in size
NPR2 antag – antagonizes human Npr2, subtype selectivity check | Potency, µM (top dose mostly 57.6 µM), without a hit: at the top dose activity change, negative = inhibition, usual class: inhibitors | hit rate 67% among 1,400 | HEK293 hNpr2 GloSensor cGMP luminescence, CNP-stimulated | shares compounds with hNpr1 antagonist; calls by dose curve; note: nearly all actives have a fitted effect of over 70% in size
FLuc counter – counter-screen for Npr1 antagonists: firefly luciferase inhibitors | purified FLuc enzyme, luminescence, Km substrate | Potency, µM (doses to about 57.6 µM), without a hit: at the highest dose activity change, negative = inhibition, actives largely listed as inhibitors | AID 1347047 | shares compounds with hNpr1 antagonist | hit rate 0.7% among 1,400; note: 0% is about no effect
GloSensor cGMP – counter-screen for Npr1 antagonists: GloSensor control cell line; shares compounds with hNpr1 antagonist; HEK293 GloSensor cGMP, SNP-stimulated, luminescence; Potency, µM (series often up to 57.6 µM), inactives show at the top dose activity change, negative = inhibition, hits mostly inhibitors; hit rate 69% among 1,400; calls by dose curve; note: % is set by controls: 0 for no effect and ±100 for the full control effect; nearly all actives have a fitted effect of over 70% in size
Starred values were filed as active, the others as inactive; i = inactive; ? = inconclusive; . = no result given; [ ] = dose if it differs, or a comment. Unless noted, calls come from the whole dose curve; as a rule, active = well fitted curve in the direction sought with a large enough effect; inconclusive = small, poorly fitted or top-dose-only effect, or another doubt; inactive = no such curve, though single readings can be large; an effect the other way counts as inactive or inconclusive. Potency is the fitted concentration of half-maximal effect.

SMILES	HEK cytotox	NIH3T3 tox	Luciferase inh	hNpr1 antagonist	NPR1 antag cnf	NPR2 antag	FLuc counter	GloSensor cGMP
O=C(NCc1cccc(C(F)(F)F)c1)c1ccc2nnc(Cc3ccco3)n2c1	-26%	?	.	.	.	.	.	.
O=C(c1ccc(Cl)cc1)N1CCNc2cnc(Nc3ccccc3)nc2C1	?	?	i	32µM*	35µM*	35µM*	-2%[86.2 µM]	35µM*
COc1ccc(N2CCN(c3nc(C(=O)NCc4ccc(C)c(C)c4)cs3)CC2)cc1	13µM*	?	i	13µM*	9.7µM*	14µM*	3%	11µM*
O=C(Cc1ccc(F)cc1)N1CCC(Cc2nc(-c3ccc(F)cc3)no2)CC1	?	?	i	13µM*	14µM*	14µM*	3%	11µM*
CC(=O)Nc1cccc(C(=O)N2CCCC(n3cc(-c4nc(C5CC5)no4)nn3)C2)c1 (stereo not given)	9%	i	i	-1%	.	.	.	.
O=C1COc2ccc(NCCc3ccccn3)nc2CN1Cc1ccc(C(F)(F)F)cc1	?	?	i	?	?	?	2%	?
O=C(NCc1ccccc1F)c1ccc2oc(-c3cccnc3)nc2c1	?	-19%	.	.	.	.	.	.
Cc1c(CN2CCN(c3ncc(F)cn3)CC2)[nH]c2ccc(F)cc12	?	?	i	-1%	.	.	.	.
Cc1ccc(CN2C(=O)[C@@H]3C[C@@H](O)CN3C3(CN(Cc4ccc(F)cc4)C3)C2=O)o1	-9%[172 µM]	-15%[174 µM]	i	-2%[70.6 µM]	.	.	.	.
O=C1N[C@H](CC(=O)N2CCC(Cc3ccccc3)CC2)C(=O)Nc2ccccc21	?	-21%	i	10µM*	19µM*	12µM*	0%	-19%
O=C(Cc1ccc2c(c1)OCO2)N1CCNc2cnc(Nc3cccc(F)c3)nc2C1	?	?	i	40µM*	35µM*	35µM*	6%[86.2 µM]	35µM*
CN(C)CC1(O)CCC2(CCN(C(=O)CCc3ccccc3)CC2)CC1	-4%	-33%	i	-9%	.	.	.	.
O=C(N[C@H]1CO[C@H]2[C@@H]1OC[C@@H]2Nc1nccc(-c2ccc(-c3ccccc3)cc2)n1)C1CCCCC1	?	?	i	?	27µM*	?	1%	22µM*
CN(C(=O)Nc1ccc(Cl)cc1)C1CCc2ccccc21 (stereo not given)	?	-28%[138 µM]	i	-11%[70.6 µM]	.	.	.	.
COCCn1ccc2c(C3=CCOCC3)nc(-c3cccc4[nH]ncc34)cc21	?	?	i	-11%[70.6 µM]	.	.	.	.
COC(=O)c1cccc(NC(=S)N[C@H]2CO[C@H]3[C@@H]2OC[C@H]3OC(=O)Nc2cccc(C(F)(F)F)c2)c1	45µM*	?	i	?	27µM*	22µM*	-5%	22µM*
N#Cc1ccc(NC(=S)N[C@H]2CO[C@H]3[C@@H]2OC[C@H]3OC(=O)Nc2ccccc2)cc1	35µM*	?	i	22µM*	18µM*	22µM*	-7%[86.2 µM]	18µM*
